According to the supplement of paper PMC6555819:

Key:
Assay in all cases: PBM binding z-score (relative to random genomic background probes); higher = stronger binding; sequences stand for … in GC…GCGATTGACAGCGTAGAATGAAGG
[1] = tested on: RARb homodimer (NR concentration 270 nM)
Procedure, shortened: (§1)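 Scanned fluorescence from custom Agilent 4×180K protein-binding microarrays was regression-normalized. Binding z-scores use random background probes as reference. Ligand-free nuclear receptor dimers were incubated on the arrays for 1 h and detected with antibodies against each partner (one per run).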

[2] = tested on: RARg:RXRa (NR concentration 270 nM, RXRa partner concentration 90 nM)
Procedure, shortened: as §1

[3] = tested on: RARg homodimer (NR concentration 270 nM)
Procedure, shortened: as §1

[4] = tested on: RXRa DBDmut IVT, anti-RXR (DBD mutation: RXRa K156A/R161A, NR concentration 90 nM)
Procedure, shortened: as §1

[5] = tested on: RXRa homodimer (NR concentration 180 nM)
Procedure, shortened: as §1

[6] = tested on: THRa:RXRa (NR concentration 90 nM, RXRa partner concentration 90 nM)
Procedure, shortened: as §1

[7] = tested on: THRa homodimer (NR concentration 90 nM)
Procedure, shortened: as §1

[8] = tested on: VDR homodimer (NR concentration 270 nM)
Procedure, shortened: as §1

| Sequence | PBM binding z-score [1] | PBM binding z-score [2] | PBM binding z-score [3] | PBM binding z-score [4] | PBM binding z-score [5] | PBM binding z-score [6] | PBM binding z-score [7] | PBM binding z-score [8] |
| --- | --- | --- | --- | --- | --- | --- | --- | --- |
| GCTAGTTGGGCAGTAAAAGGTCACACACCGGTCG | 5.15 | 5.03 | 4.7 | 0.364 | 5.38 | 3.49 | 1.62 | 1.66 |
| TGTCAAAGTCCAAAGGTAACGTAAGTATCCACAC | 1.08 | 1.64 | 1.23 | 0.368 | 0.946 | 1.11 | -0.182 | 0.0854 |
| CGAACGAGGGCATGAGTTGATAACAAATGCCGAT | 0.641 | 1.37 | 1.59 | 2.64 | 1.05 | 1.19 | -0.0778 | 1.48 |
| ATCTCTAGGTAACCAAGATCAGTGAATGCCGAAC | -0.128 | 0.35 | 0.445 | -0.167 | 0.343 | 0.734 | 0.469 | -0.138 |
| TCATGTAGATCAAGCAGGTTAAGAAAGCCTGAGT | 0.058 | 0.118 | 0.0856 | 0.962 | 0.48 | 0.397 | -0.412 | 0.0758 |
| TCTTCTAGATCAAAGGTTAAGAAAGCCGAAGCCT | 1.54 | 1.99 | 1.03 | 0.838 | 2.95 | 1.51 | -0.597 | 0.119 |
| TTACCAAGGTGAAGGTCGTTTATCCCTCTGTAGA | 1.99 | 1.2 | 1.11 | 0.869 | 1.49 | 2.5 | 1.18 | 1.61 |
| TGAATTAGGTTAAAGATCAGGGAACGTGGCGTCG | -0.0287 | 0.954 | 0.891 | -0.199 | 1.58 | 0.806 | 0.0277 | 0.326 |
| GCTGCTAGGTCAACTGATGGTCAGCTCAAGCTCG | 3.67 | 5.5 | 5.38 | 1.62 | 2.96 | 3.09 | 1.25 | 0.00206 |
| GCTAGTTGGTCAGGAAAAGGTCACACACCGGTCG | 5.07 | 5.34 | 4.46 | 0.286 | 4.98 | 3.52 | 1.64 | 1.68 |
| CTTCCAAGGTCATAGGAGGTCAGTGAAGACAGAT | 5.3 | 7 | 7.48 | 3.89 | 7.13 | 5.26 | 3.21 | 4.49 |
| GGAACGAGGGCATTCGAGTTGTTAGCATGGCGAT | 0.647 | 0.902 | 1.17 | 2.89 | 0.659 | 2.06 | -0.524 | 2.43 |
| CAAACTAGGTCAAAGGTAAAAGTCGAGCCAACCA | 2.87 | 5.02 | 4.78 | 2.02 | 5.74 | 3.26 | 0.692 | 0.479 |
| CCTACTGGGCCACGAAAGGTCATTGTTTCAGTGA | 4.64 | 4.55 | 4.31 | 0.971 | 5.09 | 3.94 | 0.739 | 2.75 |
| ACTAGCAGGCCAAGGGTCACTGAAGATTAGTCCG | 3.8 | 4.5 | 3.97 | 0.371 | 4.49 | 2.68 | -0.0402 | 0.94 |
| CCTTACGGGTCACTCCAAGTTATAGCATCGGAGT | 2.81 | 4.31 | 4.69 | 1.81 | 4.11 | 2.51 | 0.165 | 1.05 |
| TCTGCTAGGTCAACGATCGTCAGCTAATCTGCTA | 2.88 | 4.06 | 4.96 | 0.835 | 2.44 | 2.6 | 0.335 | -0.498 |
| GCGACTGGGGCAAAGCGGGTTACCATAAGGTTGG | 0.945 | 0.446 | 0.469 | -0.587 | 0.545 | 2.47 | 0.0771 | -0.483 |
| TCTTGTAGATCAACAGGAGTTTAAGAAAGATCGA | -0.522 | 0.249 | -0.0816 | 0.335 | 0.176 | -0.275 | -1.05 | 0.485 |

| Sequence | PBM binding z-score [1] | PBM binding z-score [2] | PBM binding z-score [3] | PBM binding z-score [4] | PBM binding z-score [5] | PBM binding z-score [6] | PBM binding z-score [7] | PBM binding z-score [8] |
| --- | --- | --- | --- | --- | --- | --- | --- | --- |
| CCTAGTTGGTCCAGGTCACACACGCTATAGGTAC | 3.15 | 2.68 | 2.73 | 1.35 | 2.64 | 3.72 | 3.98 | 2.54 |
| CCGAGTAGGTTTTGGGGCATTCAGGCAACGGTGA | 0.615 | -0.245 | -0.424 | 0.218 | -0.246 | 0.595 | 0.467 | 0.218 |
| TCGAGTAGGTTAGGGGCAATCAGAATGGCGTCGA | 0.79 | 0.398 | 0.315 | 0.12 | 0.782 | 0.826 | 0.262 | 0.267 |
| CCTCGGAGGACAACAGGAGTTCAGAGCTGCCAGA | 1.91 | 1.7 | 1.9 | 0.979 | 0.335 | 1.17 | -0.102 | 2.95 |
| CGTCAAAGTCCAACTAAGGTAACGTAAAGCACGC | 1.43 | 0.748 | 1.4 | 1.14 | 0.261 | 3.44 | 1.91 | 0.579 |
| TCTTGTAGATCAGCAGCTTAAGAAAGCTGGCCAA | -0.684 | -0.435 | -0.915 | 0.258 | -0.355 | -0.626 | -0.605 | -0.685 |
| CCCACTGGGGCAGAAAGGTTACCATACCATCCGG | 2.2 | 1.52 | 1.63 | -1.65 | 1.6 | 1.01 | -0.221 | -0.41 |
| CCTACTGGCCCATTCAGAGGTCATTGATCATATG | 3.64 | 2.97 | 2.56 | 0.948 | 3.56 | 3.04 | 1.71 | 3.87 |
| TTACGAAGGTGAGCTGAGGTCGTTGATCCAACTC | 1.6 | 1.37 | 1.23 | 0.439 | 1.27 | 4.56 | 1.78 | 2.57 |
| CCTATTAGTTGACCATAAAGGCAACCGAAGCTCG | 0.622 | 0.557 | 0.504 | 0.578 | 0.337 | 0.39 | 0.543 | 0.626 |
| CCTTACGGGTCACGAGATTATAGCACGACGAGCG | 2.95 | 5.47 | 5.3 | 1.95 | 5.8 | 2.82 | 0.216 | 0.718 |
| CAAACTAGGTCACAGAGGTCAAAGTGCGTGCGTA | 5.64 | 7.46 | 7.84 | 3.65 | 7.66 | 4.92 | 3.02 | 6.01 |
| CGTCAATGTTCAACTAAGGTAACGTAAAGCACGC | 0.643 | 0.459 | 0.531 | 0.651 | 0.456 | 3.46 | 2.04 | 0.309 |
| CCAGACAGGTGAGAAGGTAACTCGGCCTCGATTA | 0.583 | 0.465 | 0.269 | 0.0522 | 0.351 | 0.364 | 0.256 | -0.0946 |
| AGAATGAGGTTAAGATCAGCGAAACAGAATACAT | 0.64 | 1.9 | 1.45 | 0.594 | 2.39 | 2.27 | 0.587 | 0.524 |
| ATGTGTAGGTTAAGGGTCATTCAGGTTGGTTCGC | 4.06 | 4.95 | 3.99 | 2.14 | 6.33 | 3.69 | 2.32 | 5.37 |
| CATCGGAGGACAACAGGAGGTCAGAGCTGCCAGA | 3.62 | 3.59 | 3.48 | 0.373 | 2.29 | 3.01 | 1.31 | 1.1 |
| GCTGCTAGATCAACTGATGGTCAGCTAAAGCTCG | -0.449 | -0.186 | -0.352 | -0.229 | -0.482 | -0.352 | -1.12 | -0.805 |
| TCTAGCAGGCAAGAGGGTCACTCAAGAGGTACGG | 2.42 | 2.15 | 1.93 | -0.113 | 2.5 | 1.47 | -0.453 | 0.595 |

| Sequence | PBM binding z-score [1] | PBM binding z-score [2] | PBM binding z-score [3] | PBM binding z-score [4] | PBM binding z-score [5] | PBM binding z-score [6] | PBM binding z-score [7] | PBM binding z-score [8] |
| --- | --- | --- | --- | --- | --- | --- | --- | --- |
| CAGCCTAGGTCAGGGCCAGTGTAGGAGGAACGTT | 2.75 | 2.76 | 3.69 | -0.674 | 1.58 | 2.17 | 0.608 | -0.169 |
| TTACCAAGGTGAGCTGAGGTCGTTGTTCCAACTC | 1.84 | 1.31 | 0.592 | 0.437 | 1.42 | 4.75 | 2.02 | 2.12 |
| CAAACTAGGTCACAGAGGTAAAAGTCCGTGCGTA | 3.54 | 4.87 | 5.32 | 1.95 | 3.93 | 3.71 | 1.63 | 2.01 |
| CGAACTAGGTCAGAACAGGATAGTGAAGGATGAT | 1.64 | 2.44 | 3.17 | 0.707 | 1.34 | 2.39 | 0.235 | 0.187 |
| TGTCAAAGTTCAAAGGTAACGCAAGTATCCACAC | 3.97 | 6.5 | 6.22 | 4.42 | 7.38 | 3.23 | 0.0532 | 4.37 |
| ACTATTAGTTGAGACCAGGGCAACCGATAGGTTG | 0.667 | 0.276 | 0.568 | -0.232 | 0.3 | 1.79 | 0.11 | 0.0358 |
| CCTACTGGGCCATCAGGTCATTTATATCAACGTT | 2.44 | 1.8 | 1.64 | 0.641 | 0.891 | 3.14 | 3.01 | 1.61 |
| AGACAAAGTTCATCTAGGTAACGTAAGATATGCT | 4.12 | 5.68 | 5.87 | 5.05 | 4.64 | 3.07 | 0.133 | 5.21 |
| ACTAGTTGGTCAGCTGAGGTCACGCACAATTCGG | 4.79 | 4.85 | 4.8 | 1.32 | 4.79 | 5.26 | 5.78 | 3.51 |
| CAAACTACGTCAAGAGGTCAAAGTCCGCTTCCCG | 4.32 | 5.45 | 4.73 | 2.5 | 6.72 | 3.72 | 1.78 | 4.48 |
| CGTCCAAGTTCAACTAAGGTAACGTAAAGCACGC | 2.73 | 3.63 | 3.97 | 4.54 | 2.79 | 5.06 | 2.45 | 4.43 |
| ATACCAAGGTGATCGTGCGGTCGTTGATACTAAC | 0.887 | 0.886 | 0.233 | -0.0167 | 0.159 | 1.23 | 0.424 | 0.302 |
| TCAGACAGGTGAAGGTAACTCAGGTACGCAGTCG | 1 | 0.581 | 0.551 | 1.37 | 0.995 | 1.48 | 0.516 | 0.357 |
| CCGCCTGGGGCAGAAAGGTTACCATACCATCCGG | 2.37 | 1.47 | 1.32 | -0.959 | 1.55 | 1.03 | -0.231 | 0.052 |
| AGTCAAAGTTTACTAGGTAACGTAAGATTCAGCT | 0.795 | 0.885 | 1.46 | 1.44 | 0.16 | 0.591 | -0.0944 | 0.294 |
| TCTAGTTGGCCACGGAGGTCACACACGACGGGTA | 3.85 | 3.98 | 3.67 | 0.683 | 4.31 | 3.48 | 2.53 | 1.99 |
| TCATATAGGTAAAGGGGAAAGTCGAACGATATGA | 0.241 | 0.707 | 0.688 | 1.39 | 1.21 | 0.241 | -0.0232 | -0.173 |
| TCATATAGGTAAAAGGTAAAAGTCGGTGTGGTAA | 0.553 | 0.857 | 0.169 | 1.88 | 1.94 | 0.886 | 0.222 | 0.494 |
